The whole screen tested about 1,500 compounds, of which about 460 (31%) were called active. Roughly 1% stayed inconclusive and do not appear here.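 Rule for the calls: active = curve reaches 40% activation over neutral controls at an AC40 no higher than the top valid tested concentration; inconclusive = no clear call, values can overlap the other calls; inactive = signal moving opposite to the expected increase, and the rest.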 Not all results are given here. Potency and affinity values are given separately.
Experiment: GLuc-reported insulin release enhancers, glucose-stimulated beta cells – cell-based, INS-1E, Gaussia luciferase, luminescence, cherry-pick, set 2, dose response (AID 977607);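 note: 0% = median of the plate neutral control wells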
Settings: INS-1E GLuc insulin secretion reporter, 2-3 h, stronger effect = higher value; at 35 µM, 100% = signal doubled over neutral wells unless noted

Max activation, inactive:
CCN(CC)C(=O)Cn1cc(C(=O)C(=O)N2CCN(Cc3ccccc3)CC2)c2ccccc21 -19.3%, CC(=O)N1CCN(c2nnc(-c3ccc(C)cc3)c3ccccc23)CC1 -19.3% [at 3.8 µM, 100% = signal doubled over neutral wells], Cc1ncc(N=Nc2ccc(F)cc2)c(-c2ccc(Cl)cc2)n1 105%, CC(=O)Nc1nc(NCc2ccccc2Cl)n(-c2ccccc2)n1 -19.9% [at 0.135 µM, 100% = signal doubled over neutral wells], COc1ccc(CCNC(=O)CCn2c(=O)c3cccn3c3cccnc32)cc1OC 27.2% [at 11 µM, 100% = signal doubled over neutral wells], Cc1cc(=O)n(Cc2ccccc2)c2ccccc12 22.3%, CCCn1c(O)c(N=NC(=O)c2cccnc2)c2cc(Br)ccc21 -23%, COc1ccc(N/C=C/C(=O)c2ccc(Cl)cc2)cc1 -21.2% [at 0.42 µM, 100% = signal doubled over neutral wells], Cc1ccc(S(=O)(=O)Nc2nc(C)cc(NN)n2)cc1 -19.8% [at 0.015 µM, 100% = signal doubled over neutral wells], Cc1c(C)c2c(OCC(=O)O)cc3c(c2oc1=O)CCC(C)(C)O3 -24.4% [at 0.135 µM, 100% = signal doubled over neutral wells], COc1cc2c(cc1OC)C(Cc1ccc(O)cc1)N(C)CC2 (stereo not drawn) -15.9% [at 0.0016 µM, 100% = signal doubled over neutral wells], COc1cc2c(cc1OC)C(Cc1ccc(O)cc1)NCC2 (stereo not drawn) 24.7% [at 0.0016 µM, 100% = signal doubled over neutral wells], O=C(NCCC1CCCCN1S(=O)(=O)c1ccc(F)cc1)C(=O)NCc1cccnc1 (stereo not drawn) -23.5% [at 1.2 µM, 100% = signal doubled over neutral wells], COc1ccc2oc(-c3ccncc3)cc(=O)c2c1 16.4%, COc1ccc(C(=O)Cc2cc3cccc(OC)c3oc2=O)cc1 -21.5% [at 0.0016 µM, 100% = signal doubled over neutral wells], O=C(NCc1ccccn1)c1ccccc1OCc1ccc(Cl)cc1Cl -25.4%, COc1ccc2oc(=O)c(C(=O)NCc3ccccn3)cc2c1 -9.33% [at 1.2 µM, 100% = signal doubled over neutral wells], COc1ccc(Cc2nnc(-c3ccccc3)o2)cc1 24.7% [at 0.42 µM, 100% = signal doubled over neutral wells], COc1cc(CN(C)c2ccc(S(=O)(=O)N3CCCC3)cn2)ccc1OC(F)F -33.3% [at 11 µM, 100% = signal doubled over neutral wells], CCN1CCN(CC(=O)Nc2ccc(C(C)=O)cc2)CC1 -17% [at 1.2 µM, 100% = signal doubled over neutral wells], COc1ccc(C(=O)/C=C2/c3ccccc3CC(C)(C)N2C)cc1OC -35.3% [at 1.2 µM, 100% = signal doubled over neutral wells], O=C(NC(=S)Nc1cccc2[nH]ncc12)c1ccccc1 -16.1% [at 1.2 µM, 100% = signal doubled over neutral wells], COc1ccc(C(=O)c2sc(Nc3ccccc3)nc2N)cc1OC 39.1% [at 3.8 µM, 100% = signal doubled over neutral wells], CC(C)COC(=O)N1C[C@H](O)C[C@H]1C(=O)Nc1ccc(Cl)cc1 -12.6% [at 0.015 µM, 100% = signal doubled over neutral wells], Cc1ccc(-c2nc3c(=O)n(C)c4ccccc4c3o2)cc1 27.7% [at 0.42 µM, 100% = signal doubled over neutral wells], O=C(Nc1ccc(NC(=O)c2cccs2)cc1)c1ccc2c(c1)OCO2 -18.9% [at 3.8 µM, 100% = signal doubled over neutral wells], O=C(Nc1ccc2oc(-c3cccnc3)nc2c1)c1ccc2c(c1)OCCO2 21%, CN1CCCCCC1C(=O)N1CCC(N2CCC(C(=O)N3CCOCC3)CC2)CC1 (stereo not drawn) -16.3%, CCOC(=O)c1ccc(S(=O)(=O)N2CCC(C(=O)Nc3nnc(C)o3)CC2)cc1 -12.8% [at 0.0016 µM, 100% = signal doubled over neutral wells], O=C(Nc1nnc(-c2ccc(F)cc2)s1)C1CCN(S(=O)(=O)c2ccc(Cl)cc2)CC1 18.7%, COc1ccccc1N(CC(=O)NCC1CCCO1)C(=O)CNS(=O)(=O)c1ccc(Cl)cc1 (stereo not drawn) -20% [at 0.42 µM, 100% = signal doubled over neutral wells], Fc1ccccc1-c1nnc2ccc3ccccc3n12 -19.8% [at 0.135 µM, 100% = signal doubled over neutral wells], C[C@@H]1CN([C@H](C)CO)C(=O)CCCn2nncc2CO[C@H]1CN(C)C(=O)Nc1ccnc(N2CCOCC2)c1 -14% [at 0.015 µM, 100% = signal doubled over neutral wells], COc1ccc(NC(=O)C2(c3ccc(NC(=O)c4ccc(OC)cc4)cc3)CCCC2)cc1 -18.4% [at 0.005 µM, 100% = signal doubled over neutral wells], COc1ccc(C(=O)Nc2ccccc2C(=O)NCC2CCCO2)cc1 (stereo not drawn) 6.34%, COc1ccc(CCN2CC(=O)NC(=O)C2)cc1OC -13.9% [at 3.8 µM, 100% = signal doubled over neutral wells], CCN(c1ccccc1)c1nc(Cl)nc2c1cnn2C 28.8%, COc1ccc(-c2ccc(=O)n(CC(=O)NC3CCc4ccccc43)n2)cc1OC (stereo not drawn) 20.7% [at 11 µM, 100% = signal doubled over neutral wells], COCc1ccc(C(=O)NC2CCSc3ccccc32)cc1 (stereo not drawn) -17.7%, CCCc1cc(=O)oc2cc(C)cc(OCC(=O)Nc3ccc(S(N)(=O)=O)cc3)c12 24.1% [at 1.2 µM, 100% = signal doubled over neutral wells], Cn1c(=O)c(=O)n(C)c2cc(S(=O)(=O)N3CCN(c4ccc(F)cc4)CC3)ccc21 -17.9% [at 0.046 µM, 100% = signal doubled over neutral wells], CSc1ccc2nnc(-c3cccc(F)c3)n2n1 16.4%, COc1cccc(-c2cc(C(F)(F)F)nc(-n3cncn3)n2)c1 -20.7%, CCN(Cc1ccncc1)C(=O)c1cccc(S(=O)(=O)N2CCCCC2)c1 -18% [at 1.2 µM, 100% = signal doubled over neutral wells], CC(C)CC#Cc1ccc([C@H]2[C@H]3CN(C(=O)c4cnccn4)CC(=O)N3[C@H]2CO)cc1 35.4% [at 0.015 µM, 100% = signal doubled over neutral wells], COc1ccccc1CNC(=O)CCS(=O)(=O)Cc1ccc(C)cc1 -17.3%, Cc1ccc(NC2c3ncccc3C(=O)N2C2CCCCC2)cc1 (stereo not drawn) 28.1%, COc1ccc(C2=Nn3c(nnc3-c3ccccc3OC)SC2)cc1OCC1CC1 -35.7%, COc1ccc(C2=Nn3c(nnc3-c3ccccc3OC)SC2)cc1OC1CCOC1 (stereo not drawn) 43.3% [at 1.2 µM, 100% = signal doubled over neutral wells], COc1ccc(-c2nnc(-c3cccs3)o2)cc1OC 29.4%, COc1ccc(C(O)c2nccc3cc(OC)c(OC)cc23)cc1OC (stereo not drawn) 44.3% [at 3.8 µM, 100% = signal doubled over neutral wells], COc1ccc(CO/N=C/c2c(C)[nH]c(=O)[nH]c2=O)cc1 16.7%, COC(=O)C1C(=O)NC(SC)=C(C#N)C1c1ccccc1 (stereo not drawn) -22.6% [at 0.015 µM, 100% = signal doubled over neutral wells], O=C1N(c2ccccc2)c2ccccc2[C@]12C[C@H](O)CO2 -20.7% [at 0.135 µM, 100% = signal doubled over neutral wells], O=C(COc1ccc(Cl)cc1)NCCS(=O)(=O)N1CCN(c2ccccc2F)CC1 -18.1% [at 0.135 µM, 100% = signal doubled over neutral wells], COc1ccc(OC)c(C2=Nn3c(nnc3-c3ccncc3)SC2)c1 12.7%, CC[C@@H]1CC2=C(C(=O)OC(C)(C)O2)[C@H](c2ccc(F)cc2)O1 23.8% [at 3.8 µM, 100% = signal doubled over neutral wells], C[C@@H]1O[C@H](C2CCCC2)CC2=C1C(=O)OC(C)(C)O2 18% [at 1.2 µM, 100% = signal doubled over neutral wells]

Source: PubChem BioAssay AID977607 (Broad Institute, 2014)
